Measured values taken from PubChem BioAssay (NCI).
About 83,000 compounds went through this panel and 20% of them were active in at least one assay; those are over-represented in the sample as a whole.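 For each line, cells grew in 96-well plates with the test compound present at a single concentration for 48 hours.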 Calls of active or inactive are those of the source. Rule for the calls: active = growth percent below 10; inactive = the rest.

Columns and labels:
Assay in all cases: NCI-60 one-dose screen, 48 h (100 = growth as untreated, 0 = no growth, -100 = all killed)
Settings in all cases: 10 µM unless noted
[1] = system: NCI-H23 lung
[2] = system: NCI-H226 lung
[3] = system: NCI-H322M lung
[4] = system: HOP-62 NSCLC
[5] = system: NCI-H460 lung
[6] = system: HOP-92 NSCLC
[7] = system: NCI-H522 lung
[8] = system: A549/ATCC NSCLC
[9] = system: 786-0 renal
[10] = system: COLO 205 colon
[11] = system: DU-145 prostate
[12] = system: K-562 leukemia
[13] = system: MALME-3M melanoma
[14] = system: MDA-MB-231 breast
[15] = system: RXF 393 renal
[16] = system: SF-268 CNS
[17] = system: SF-295 CNS
[18] = system: SF-539 CNS
[19] = system: UACC-257 melanoma
[20] = system: M14 melanoma

Measured: growth

Cc1nc2sc(C(=O)Nc3cccc(Cl)c3C)c(N)c2cc1C(=O)/C=C/c1ccccc1
active: [2] -52.2% | [4] -11.2% | [5] -25.3% | [6] 1.05% | [7] -49.8% | [9] -51.1% | [10] -5.18% | [11] 5.7% | [14] -38.4% | [15] -82.8% | [16] 4.07% | [17] -14.8% | [18] -25.5% | [20] -15.9%
inactive: [1] 28.6% | [3] 19.1% | [8] 10.1% | [12] 10.2% | [13] 39.7% | [19] 64.2%

CN1C(=O)/C(=C/c2ccc(C(=O)Nc3ncc(Cc4cc(Cl)ccc4Cl)s3)cc2)SC1=S
inactive: [1] 67.6% | [2] 68.5% | [3] 76.7% | [4] 72.4% | [5] 73.7% | [6] 50.2% | [7] 62.5% | [8] 73.3% | [9] 87.9% | [10] 89.2% | [11] 73.7% | [12] 54.7% | [13] 69.4% | [14] 75.7% | [15] 60.1% | [16] 71% | [17] 65.8% | [18] 79.8% | [19] 91.8% | [20] 46.5%

COc1ccc2c(c1)C(C)Cc1c(ncnc1-n1cnc3cc(C)ccc31)N2C (stereo not given)
active: [5] 3.98% | [6] -2.48% | [10] -46.9% | [12] 7.68% | [17] 6.97% | [20] 8.87%
inactive: [1] 30.4% | [2] 60% | [3] 48.6% | [4] 28.4% | [7] 11.7% | [8] 13.6% | [9] 12.3% | [11] 10.2% | [13] 78.7% | [14] 28.9% | [15] 35.7% | [16] 26% | [18] 10.7% | [19] 47.3%

Nc1nc2ccccc2c2c(=O)c3cc(Cl)ccc3sc12
inactive: [1] 87.5% | [2] 92.7% | [3] 91.8% | [4] 89.7% | [5] 86.2% | [6] 81.3% | [7] 93.4% | [8] 93.9% | [9] 98.5% | [10] 114% | [11] 14.6% | [12] 96.1% | [13] 108% | [14] 84.7% | [15] 108% | [16] 13% | [17] 96.2% | [18] 95.5% | [19] 99.1% | [20] 105%

Cc1ccc(-c2csc(NC(=O)CSc3nc(N)cc(N)n3)n2)cc1
inactive: [1] 42.7% | [2] 96.3% | [3] 87% | [4] 50.9% | [5] 78.6% | [6] 89.3% | [7] 54.6% | [8] 62.7% | [9] 72.2% | [10] 50.8% | [11] 77.2% | [12] 20.1% | [13] 57.9% | [14] 67.5% | [15] 92.1% | [16] 73.6% | [17] 50.2% | [18] 76.9% | [19] 79.9% | [20] 67.8%

C=C1C(=O)O[C@H]2[C@H]1CC/C(CNC(=O)Cc1c[nH]c3ccccc13)=C\CC[C@@]1(C)O[C@@H]21
active: [2] -45.8% | [7] -79.4% | [9] -36.4% | [10] -74.9% | [12] -12.2% | [15] -72.3% | [18] -27.1% | [19] 5.96% | [20] 3.28%
inactive: [1] 30% | [3] 82.2% | [4] 53.8% | [5] 29.6% | [6] 45.1% | [8] 62% | [11] 26.5% | [13] 14.2% | [14] 16.1% | [16] 51.2% | [17] 69.9%

CN(C)Cc1ccc(NC(=O)c2cncc(C#Cc3cnc(N)c4ncccc34)c2)cc1C(F)(F)F
active: [8] -15.4% | [9] -73.4% | [12] -26.1% | [13] -6.72% | [14] -68.6% | [15] -49.1% | [20] -54.7%
inactive: [1] 42.1% | [2] 76.7% | [3] 97% | [4] 79.8% | [5] 13.3% | [6] 73.9% | [7] 94.6% | [10] 44.6% | [11] 64.1% | [16] 55.9% | [17] 76.4% | [18] 58.4% | [19] 36.9%

c1ccc(-c2c(-c3ccccc3)[n+](Cc3ccc4ccccc4c3)cn2Cc2ccc3ccccc3c2)cc1
active: [1] -74.9% | [2] -75.8% | [3] -20.8% | [4] -86.1% | [5] -78.6% | [6] -83.9% | [7] -85.8% | [8] -81.8% | [9] -92.2% | [10] -86.4% | [11] -96.1% | [12] -63.1% | [13] -82.2% | [14] -79.4% | [15] -96.2% | [16] -89.1% | [17] -97.9% | [18] -88.3% | [19] -84% | [20] -85.8%
